Rows were chosen to be rich in hits. Some 19% of all compounds tested hit in one or more screens of this group.
AMA1-RON2 inh – disrupts binding of P. falciparum AMA1 to RON2 | AlphaScreen AMA1-biotinylated RON2 peptide binding | 0.2% of 360,000 active | Potency, µM (doses to about 58.2 µM), actives largely listed as inhibitors; note: nearly all actives have a fitted effect of over 45% in size
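AMA1 (3D7) with his tag at 25 nM final met compounds first, then biotinylated RON2 peptide at 25 nM; detection used donor plus acceptor beads, 10 µg/mL apiece, read by AlphaScreen after 30 min at room temperature.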
Shiga inhibitor – blocks Shiga toxin action in Vero cells | inhibition, % at 38.7 µM | Vero cells, Shiga toxin protein synthesis inhibition reporter | AID 2315 | 9.2% of 290,000 active; in the data active = inhibition mostly above about 28%, no sharp cut-off; inactive = mostly below about 43%
SARS PLpro yeast – blocks SARS-CoV papain-like protease in a yeast assay; S. cerevisiae expressing SARS-CoV PLpro, growth rescue; Potency, µM (top dose mostly 32.9 µM), most hits filed as activators; 0.19% of 330,000 active; calls by dose curve; note: nearly all actives have a fitted effect of over 55% in size
Pf growth 96h – P. falciparum growth inhibition at 96 hour, primary screen for plastid delayed-death inhibitors | Potency, µM (top dose mostly 28.7 µM), actives largely listed as inhibitors | 6.9% of 320,000 active | AID 504834 | P. falciparum luciferase reporter growth, 96 h
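Compounds incubated with erythrocytes infected by luciferase-expressing P. falciparum (2% hematocrit, 0.05% parasitemia final) for 96 hours, 37 C in 5% CO2. Growth inhibition scored as decreased luciferase luminescence.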
Pf growth 48h – inhibits P. falciparum growth in the first generation, 48 h | P. falciparum luciferase growth in erythrocytes, 48 h | Potency, µM (series often up to 28.7 µM), actives largely listed as inhibitors | 5.9% of 310,000 active | AID 504832
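Parasite viability was followed by luminescence of a genomically integrated firefly luciferase. Cultures held 0.1% parasitemia at 2% hematocrit (final), incubated under 5% CO2 at 37 C.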
Cycloheximide cs – counter-screen for Shiga toxin inhibitors: cycloheximide protein synthesis inhibition; cell reporter, cycloheximide protein synthesis inhibition counterscreen; max response, %; 12% of 300,000 active; in the data active = max response mostly above about 13%, no sharp cut-off; inactive = mostly below about 14%; note: read at 38.3 µM for the half of the compounds with a filed dose
A number is an active result; – = inactive; ? = inconclusive; · = no result given; [ ] = dose if it differs, or a comment. Unless noted, calls come from the whole dose curve; as a rule, active = well fitted curve in the direction sought with a large enough effect; inconclusive = small, poorly fitted or top-dose-only effect, or another doubt; inactive = no such curve, though single readings can be large; an effect the other way counts as inactive or inconclusive.

SMILES	AMA1-RON2 inh	Shiga inhibitor	SARS PLpro yeast	Pf growth 96h	Pf growth 48h	Cycloheximide cs
CC(C)(C)OC(=O)NC(CCNC=C1C(=O)OC(C)(C)OC1=O)C(=O)O (stereo not drawn)	–	–	–	8.28µM	–	–
Cn1c(=O)c2cc(S(=O)(=O)NC(C(=O)N3CCCCCC3)c3ccccc3)ccc2n(C)c1=O (stereo not drawn)	–	–	–	10.4µM	·	–
Cn1cc(/C=C/c2cc[n+](C)cc2)c2cc(F)ccc21	–	–	–	0.13µM	0.26µM	–
O=C(O)c1nc(-c2ccccc2)c(C(=O)NC2CC2)[nH]1	–	·	·	·	·	·
Cc1ccc(-c2ccc(/C=C/C(=O)c3ccccc3)o2)cc1	–	–	–	–	–	26
Cc1cccc(/C(N)=N/OC(=O)C23CC4CC(CC(C4)C2)C3)c1	–	84	·	?	?	42
O=C(NC1CCCCCCC1)c1c(Cl)cccc1Cl	–	·	·	·	·	·
CCCCC(=O)N(C)c1c(CC)nc2c(OCC(=O)N(C)C)cccn12	–	·	·	·	·	·
CC(=O)Nc1cc(-c2cccc(CO)c2)cn2c(-c3ccc(C(C)=O)cc3)cnc12	–	·	·	·	·	·
CCN(CC)C(=O)c1cccc(-c2csc(C(O)c3cccc(Cl)c3)n2)c1 (stereo not drawn)	–	·	·	·	·	·
COc1cccc(CNC(=O)C(NS(=O)(=O)c2ccc3c(c2)CCN3C(C)=O)C(C)C)c1 (stereo not drawn)	–	–	–	–	–	24
O=C(Nc1nccs1)C(Br)C(Br)c1ccccc1 (stereo not drawn)	–	68.6	–	–	–	33.7
COc1ccc(C)cc1NC(=O)c1cc(S(=O)(=O)N2CCCCC2)ccc1N1CCOCC1	–	·	–	?	11.7µM	·
O=C(Oc1ccccc1)c1cc2ccccc2o1	–	–	–	·	–	–
N#CC1=C(N)C(C#N)(C#N)C(c2cccnc2)C2CC(c3ccccc3)CC=C12 (stereo not drawn)	–	–	–	12µM	?	–
O=C(Cn1nc(-c2ccccc2)nc1-c1ccccc1)OC1CCCCC1	–	–	–	–	?	–
COc1ccc(/C(C)=N/Nc2nncc3ccccc23)cc1	–	63	–	–	–	27
O=c1[nH][nH]c(-c2ccccc2)c1-c1ccccc1	–	·	·	·	·	·
CCCCCCCNC(=O)C1(CC2CC(c3ccccc3)=NO2)CCNCC1 (stereo not drawn)	–	·	–	?	12µM	·
C/C(=N\NC(=O)c1cccs1)C(C)(C)C	–	57.0	–	–	–	70.5
CCOc1cc(CNCCc2c[nH]c3ccccc23)cc(Cl)c1OCC(N)=O	–	–	–	4.7µM	?	–
O=C(NC1CCSC1)c1cccc(Cl)c1 (stereo not drawn)	–	–	–	–	–	–
CCCCN(C(=O)c1cc(-c2ccc(F)cc2)nc2ccccc12)c1c(N)n(CCCC)c(=O)[nH]c1=O	–	·	–	7.4µM	?	·
CCOc1ccc(N=C2SCCCN2C)cc1	–	–	–	?	–	–
O=c1cnnc(N/N=C/c2cccs2)[nH]1	–	–	–	?	–	–
SMILES	AMA1-RON2 inh	Shiga inhibitor	SARS PLpro yeast	Pf growth 96h	Pf growth 48h	Cycloheximide cs
CCCC[C@@H]1CCCO[C@@](C(=O)NCCN2CCOCC2)(C(F)(F)F)C1	·	–	·	·	·	–
Cc1cccc(C(=O)Nc2cc(S(=O)(=O)N3CCOCC3)ccc2N2CCCC2)c1	–	·	–	?	?	·
CCOc1ccc(CCNC(=O)c2ccc3nc(CC)c(CC)nc3c2)cc1	–	–	–	13µM	–	–
CN(C(=O)c1cc(COc2ccc(F)cc2Cl)on1)C1CCCc2ccccc21 (stereo not drawn)	–	–	–	–	?	–
CCOC(=O)Cn1ncc(-c2ccccc2)c1N	–	68.2	–	?	–	28.6
Cc1ccc(N2CCN(/N=C/c3ccncc3)CC2)cc1	–	–	–	–	–[5.75 µM]	–
CC(=O)Nc1ccc(/C(C)=N/NC(=O)c2ccncc2)cc1	–	–	–	–	–	–
C[C@H](CO)N1C[C@H](C)[C@H](CN(C)C(=O)Cc2ccccc2)OCc2cnnn2CCCC1=O	–	·	·	·	·	·
Cc1ccc(NC(=O)c2ccc(Cl)c(N3C(=O)C=CC3=O)c2)cc1	–	81.0	–	–	–	56.9
COc1cc(C2C3=C(COC3=O)Oc3cc4c(cc32)OCO4)ccc1O (stereo not drawn)	–	·	·	·	·	·
N=c1c(C(=O)NCC2CCCO2)cc2c(=O)n3ccccc3nc2n1Cc1ccccc1 (stereo not drawn)	–	–	?	?	?	–
CN(C)c1nc(-c2ccccn2)nnc1-c1ccccc1	–	–	–	2.1µM	·	–
CC(C)C(C(=O)Nc1nccs1)c1ccc(Cl)cc1 (stereo not drawn)	–	–	–	9.3µM	?	–
Cc1ccc2c(nc3s/c(=C\c4ccc(-c5ccccc5C(=O)O)o4)c(=O)n32)c1C	–	–	–	–	?	–
CCC(C)Sc1cc(-c2nc3ccccn3c2NC2CCCCC2)ccc1OC (stereo not drawn)	–	·	–	?	4.1µM	·
NC(=O)c1sc2nc3c(c(-c4ccc(Cl)cc4)c2c1N)CCCC3	–	–	–	·	–	–
COCC(C)NC(=O)c1cc(-c2ccccc2OC)on1 (stereo not drawn)	–	39	–	–	–	41
O=C1CC(NS(=O)(=O)c2cccnc2)CN1c1ccc(Cl)cc1 (stereo not drawn)	–	·	–	–	–	·
CCc1ccc(N(CC(=O)NCc2ccco2)C(=O)CCC(=O)Nc2ccccn2)cc1	–	–	–	–	–	–
COc1ccc(/C=N/NC(=O)CSc2nnc(CCCc3ccc(OC)c(C)c3)o2)cc1	–	–	–	–[5.75 µM]	?	–
Cc1ccc(SC(C)C(=O)O/N=C(\N)c2ccncc2)cc1 (stereo not drawn)	–	–	–	?	?	20
COCCCC1CCN(C(=O)C2CCC(=O)N(Cc3cccc(F)c3)C2)CC1 (stereo not drawn)	–	–	–	?	?	–
CCCn1nc2cc(C(=O)NCC34CC5CC(CC(C5)C3)C4)ccc2c1OCC	–	–	–	?	12µM	–
COc1ccccc1NC(=O)c1ccc(N2CC3CC(C2)c2cccc(=O)n2C3)c(NC(=O)c2ccncc2)c1 (stereo not drawn)	–	–	–	?	?	–

High-throughput results from PubChem.
